Source: paper PMC11062922 (Nature Chemical Biology, 2023)
Like-named read-outs stand apart in the source and are kept apart here.

What was measured:
Set-up in all cases: species or system human, MV4-11 + K-562 + COLO205 + SK-N-BE2 + OVCAR-8
ADRBK1 = conditions: read-out: apparent Kd, n = 1
CDK6 = conditions: read-out: apparent Kd, n = 1
ERBB3 = conditions: read-out: apparent Kd; compound concentrations:100 nM and 1000 nM (sheet 'Samples'); n = 1
RIOK2 = conditions: read-out: apparent Kd, n = 1
AKT1 = conditions: read-out: apparent Kd, n = 1
AKT2 = conditions: read-out: apparent Kd, n = 1
CSNK1A1 = conditions: read-out: apparent Kd, n = 1
MAP2K2 = conditions: read-out: apparent Kd, n = 1
MAP3K4 = conditions: read-out: apparent Kd; compound concentrations:100 nM and 1000 nM (sheet 'Samples'); n = 1
MAPK14 = conditions: read-out: apparent Kd, compound concentrations: 100 nM and 1000 nM (sheet 'Samples'), n = 1
NCL = conditions: read-out: apparent Kd; compound concentrations:100 nM and 1000 nM (sheet 'Samples'); n = 1
OPA1 = conditions: read-out: apparent Kd; compound concentrations:100 nM and 1000 nM (sheet 'Samples'); n = 1
PIM2 = conditions: read-out: apparent Kd; compound concentrations:100 nM and 1000 nM (sheet 'Samples'); n = 1
PIP4K2C = conditions: read-out: apparent Kd, n = 1
PRKAG2 = conditions: read-out: apparent Kd, n = 1
PYGL = conditions: read-out: apparent Kd, n = 1
STK16 = conditions: read-out: apparent Kd; compound concentrations:100 nM and 1000 nM (sheet 'Samples'); n = 1
STK26 = conditions: read-out: apparent Kd; compound concentrations:100 nM and 1000 nM (sheet 'Samples'); n = 1
AKT3 = conditions: read-out: apparent Kd; compound concentrations: 100 nM and 1000 nM (sheet 'Samples'), CATDS: 5.2731999581220101E-2; n = 1
CDK17 = conditions: read-out: apparent Kd; compound concentrations: 100 nM and 1000 nM (sheet 'Samples'), CATDS: 5.5041868266542698E-2; n = 1
CDKL5 = conditions: read-out: apparent Kd; compound concentrations: 100 nM and 1000 nM (sheet 'Samples'), CATDS: 5.3023462381207802E-2; n = 1
MAP2K1 = conditions: read-out: apparent Kd, compound concentrations: 100 nM and 1000 nM (sheet 'Samples'), n = 1
MET = conditions: read-out: apparent Kd; compound concentrations: 100 nM and 1000 nM (sheet 'Samples'), CATDS: 5.0838558886591501E-2; n = 1
NNT = conditions: read-out: apparent Kd, n = 1
NQO1 = conditions: read-out: apparent Kd, n = 1
RAB6A;RAB6B = conditions: read-out: apparent Kd; compound concentrations: 100 nM and 1000 nM (sheet 'Samples'), CATDS: 6.9234988104968295E-2; n = 1
VDAC3 = conditions: read-out: apparent Kd, compound concentrations: 100 nM and 1000 nM (sheet 'Samples'), n = 1
COX5A = conditions: read-out: apparent Kd; compound concentrations:100 nM and 1000 nM (sheet 'Samples'); n = 1
EPHA7 = conditions: read-out: apparent Kd; compound concentrations:100 nM and 1000 nM (sheet 'Samples'); n = 1
PIK3CB = conditions: read-out: apparent Kd; compound concentrations:100 nM and 1000 nM (sheet 'Samples'); n = 1
ADCK5 = conditions: read-out: apparent Kd; compound concentrations:100 nM and 1000 nM (sheet 'Samples'); n = 1
CDK4 = conditions: read-out: apparent Kd; compound concentrations:100 nM and 1000 nM (sheet 'Samples'); n = 1
GSK3A = conditions: read-out: apparent Kd; compound concentrations:100 nM and 1000 nM (sheet 'Samples'); n = 1
CDK10 = conditions: read-out: apparent Kd; compound concentrations: 100 nM and 1000 nM (sheet 'Samples'), CATDS: 0.80077145880212897; n = 1
PRKAA2 = conditions: read-out: apparent Kd; compound concentrations: 100 nM and 1000 nM (sheet 'Samples'), CATDS: 0.26734267999924899; n = 1
DDR1 = conditions: read-out: apparent Kd; compound concentrations:100 nM and 1000 nM (sheet 'Samples'); n = 1
TP53RK = conditions: read-out: apparent Kd; compound concentrations:100 nM and 1000 nM (sheet 'Samples'); n = 1
ADK = conditions: read-out: apparent Kd; compound concentrations: 100 nM and 1000 nM (sheet 'Samples'), CATDS: 1; n = 1
FLT3 = conditions: read-out: apparent Kd; compound concentrations: 100 nM and 1000 nM (sheet 'Samples'), CATDS: 6.2638012545430999E-2; n = 1
HSP90B1 = conditions: read-out: apparent Kd; compound concentrations: 100 nM and 1000 nM (sheet 'Samples'), CATDS: 7.7391071706101697E-2; n = 1
IARS = conditions: read-out: apparent Kd; compound concentrations: 100 nM and 1000 nM (sheet 'Samples'), CATDS: 5.4756501565327097E-2; n = 1
MAPKAPK2 = conditions: read-out: apparent Kd; compound concentrations: 100 nM and 1000 nM (sheet 'Samples'), CATDS: 5.3693102707434E-2; n = 1
MDN1 = conditions: read-out: apparent Kd; compound concentrations: 100 nM and 1000 nM (sheet 'Samples'), CATDS: 0.23126444967608101; n = 1
[1] = compound concentrations:100 nM and 1000 nM (sheet 'Samples')
[2] = compound concentrations: 100 nM and 1000 nM (sheet 'Samples'), CATDS: 1

CCc1cc(Nc2nccc(-c3c(-c4ccc(OC)c(C(=O)Nc5c(F)cccc5F)c4)nc4ccccn34)n2)c(OC)cc1N1CCC(N2CCN(S(C)(=O)=O)CC2)CC1 [GSK1904529]
potency estimated from few doses (ADRBK1; [1]): 2.03 µM | potency estimated from few doses (CDK6; [1]): 2.37 µM | potency estimated from few doses (ERBB3): 1.36 µM | potency estimated from few doses (RIOK2; [1]): 2.22 µM

Cc1ccc(NC(=O)CC2CC2)cc1-c1ccc(C(=O)NCC2CC2)cc1 [GW796920X]
potency estimated from few doses (ADRBK1; [1]): 1.86 µM | potency estimated from few doses (AKT1; [1]): 1.77 µM | potency estimated from few doses (AKT2; [1]): 1.68 µM | potency estimated from few doses (CSNK1A1; [1]): 2.22 µM | potency estimated from few doses (MAP2K2; [1]): 2.22 µM | potency estimated from few doses (MAP3K4): 1.8 µM | potency estimated from few doses (MAPK14; CATDS: 0.122142095126863): 0.629 µM | potency estimated from few doses (NCL): 2.3 µM | potency estimated from few doses (OPA1): 1.7 µM | potency estimated from few doses (PIM2): 1.74 µM | potency estimated from few doses (PIP4K2C; [1]): 1.65 µM | potency estimated from few doses (PRKAG2; [1]): 1.31 µM | potency estimated from few doses (PYGL; [1]): 2.13 µM | potency estimated from few doses (STK16): 2.17 µM | potency estimated from few doses (STK26): 1.45 µM

N#Cc1c(NC(=O)CN2CCOCC2)sc2c1CCCC2.O=C(O)C(=O)O [SB-657836-AAA]
potency estimated from few doses (ADRBK1; compound concentrations: 100 nM and 1000 nM (sheet 'Samples'), CATDS: 5.9509771658031299E-2): 1.68 µM | potency estimated from few doses (AKT1; compound concentrations: 100 nM and 1000 nM (sheet 'Samples'), CATDS: 5.9095519599072298E-2): 1.7 µM | potency estimated from few doses (AKT2; compound concentrations: 100 nM and 1000 nM (sheet 'Samples'), CATDS: 5.77170152352365E-2): 1.79 µM | potency estimated from few doses (AKT3): 2.17 µM | potency estimated from few doses (CDK17): 1.97 µM | potency estimated from few doses (CDK6; compound concentrations: 100 nM and 1000 nM (sheet 'Samples'), CATDS: 5.9987442985443201E-2): 1.65 µM | potency estimated from few doses (CDKL5): 2.14 µM | potency estimated from few doses (CSNK1A1; compound concentrations: 100 nM and 1000 nM (sheet 'Samples'), CATDS: 5.2392632468863803E-2): 2.2 µM | potency estimated from few doses (MAP2K1; CATDS: 5.50231746712945E-2): 1.98 µM | potency estimated from few doses (MAP2K2; compound concentrations: 100 nM and 1000 nM (sheet 'Samples'), CATDS: 7.31538140973165E-2): 1.15 µM | potency estimated from few doses (MET): 2.37 µM | potency estimated from few doses (NNT; compound concentrations: 100 nM and 1000 nM (sheet 'Samples'), CATDS: 6.8732534109556695E-2): 1.28 µM | potency estimated from few doses (NQO1; compound concentrations: 100 nM and 1000 nM (sheet 'Samples'), CATDS: 6.20542756151947E-2): 1.55 µM | potency estimated from few doses (PIP4K2C; compound concentrations: 100 nM and 1000 nM (sheet 'Samples'), CATDS: 5.5359350052651503E-2): 1.95 µM | potency estimated from few doses (PRKAG2; compound concentrations: 100 nM and 1000 nM (sheet 'Samples'), CATDS: 6.3549748711714801E-2): 1.48 µM | potency estimated from few doses (RAB6A;RAB6B): 1.26 µM | potency estimated from few doses (VDAC3; CATDS: 6.3375606463047907E-2): 1.49 µM

O=c1cc(N2CCOCC2)nc2n(Cc3ccccc3F)ccn12 [GSK2297428A]
potency estimated from few doses (ADRBK1; [1]): 1.69 µM | potency estimated from few doses (COX5A): 1.3 µM | potency estimated from few doses (EPHA7): 1.66 µM | potency estimated from few doses (PIK3CB): 0.385 µM

O=C(Nc1n[nH]c2nc(-c3nccs3)c(Br)cc12)C1CCCC1 [SB-742609]
potency estimated from few doses (ADCK5): 1.31 µM | potency estimated from few doses (CDK4): 1.11 µM | potency estimated from few doses (GSK3A): 0.519 µM

CS(=O)(=O)Nc1ccc(-c2ccc3c(NC(=O)C4CC4)n[nH]c3c2)cc1 [SB-742865]
potency estimated from few doses (ADRBK1; compound concentrations: 100 nM and 1000 nM (sheet 'Samples'), CATDS: 0.24933386454831599): 1.84 µM | potency estimated from few doses (CDK10): 0.107 µM | potency estimated from few doses (PRKAA2): 1.44 µM

O=C(NCCCN1CCOC1=O)c1cnc(NCc2cc(Cl)ccc2Cl)nc1NC1CCCC1 [PFE-PKIS_12]
potency estimated from few doses (ADRBK1; [1]): 1.11 µM

COc1cc(Nc2ncc3c(C)nc(-c4cccc(C(F)(F)F)c4)n3n2)cc(OC)c1OC [GW837331X]
potency estimated from few doses (ADRBK1; [2]): 2.01 µM

Nc1cccc(-c2ccc3c(N)n[nH]c3c2)n1 [GSK2192730A]
potency estimated from few doses (ADRBK1; [2]): 1.75 µM

COC(=O)Nc1nc2ccc(Oc3ccc(NC(=O)Nc4cc(C(F)(F)F)ccc4F)cc3)cc2n1C.Cl [GW692089A]
potency estimated from few doses (ADCK5): 1.77 µM | potency estimated from few doses (ADRBK1; [1]): 1.5 µM | potency estimated from few doses (AKT2; [1]): 2.41 µM | potency estimated from few doses (CDK4): 2.2 µM | potency estimated from few doses (CDK6; [1]): 2.3 µM | potency estimated from few doses (DDR1): 1.03 µM | potency estimated from few doses (MAP2K2; [1]): 2.02 µM | potency estimated from few doses (NNT; [1]): 1.91 µM | potency estimated from few doses (NQO1; [1]): 1.81 µM | potency estimated from few doses (RIOK2; [1]): 2.17 µM | potency estimated from few doses (STK26): 1.76 µM | potency estimated from few doses (TP53RK): 1.4 µM

O=C(Nc1n[nH]c2nc(-c3ccco3)c(Br)cc12)C1CC1 [SB-739452]
potency estimated from few doses (ADK): 1.72 µM

O=C(Nc1ccc2c(c1)OCO2)NC1CCN(c2ccnc(NCc3ccc(F)cc3)n2)CC1 [GSK1379859A]
potency estimated from few doses (ADRBK1; [2]): 2.16 µM

Cc1ccc(NC(=O)Nc2cc(C(C)(C)C)nn2-c2ccccc2)cc1 [GSK1014915A]
potency estimated from few doses (ADRBK1; compound concentrations: 100 nM and 1000 nM (sheet 'Samples'), CATDS: 5.8321770731493798E-2): 1.29 µM | potency estimated from few doses (AKT1; compound concentrations: 100 nM and 1000 nM (sheet 'Samples'), CATDS: 4.8230371724731401E-2): 2.03 µM | potency estimated from few doses (AKT2; compound concentrations: 100 nM and 1000 nM (sheet 'Samples'), CATDS: 6.0440208262816403E-2): 1.19 µM | potency estimated from few doses (CDK6; compound concentrations: 100 nM and 1000 nM (sheet 'Samples'), CATDS: 5.1522031717759098E-2): 1.71 µM | potency estimated from few doses (FLT3): 1.11 µM | potency estimated from few doses (HSP90B1): 0.749 µM | potency estimated from few doses (IARS): 1.48 µM | potency estimated from few doses (MAP2K1; CATDS: 5.5357684673120397E-2): 1.44 µM | potency estimated from few doses (MAP2K2; compound concentrations: 100 nM and 1000 nM (sheet 'Samples'), CATDS: 6.2527819701534898E-2): 1.11 µM | potency estimated from few doses (MAPK14; CATDS: 6.9601617206552405E-2): 0.906 µM | potency estimated from few doses (MAPKAPK2): 1.55 µM | potency estimated from few doses (MDN1): 0.156 µM | potency estimated from few doses (NNT; compound concentrations: 100 nM and 1000 nM (sheet 'Samples'), CATDS: 4.6645770981233098E-2): 2.22 µM | potency estimated from few doses (NQO1; compound concentrations: 100 nM and 1000 nM (sheet 'Samples'), CATDS: 6.3403997272240303E-2): 1.08 µM | potency estimated from few doses (PYGL; compound concentrations: 100 nM and 1000 nM (sheet 'Samples'), CATDS: 4.60061770009558E-2): 2.31 µM | potency estimated from few doses (RIOK2; compound concentrations: 100 nM and 1000 nM (sheet 'Samples'), CATDS: 4.9711958169324999E-2): 1.87 µM | potency estimated from few doses (VDAC3; CATDS: 5.6878291770418803E-2): 1.36 µM
